Source: the supplement of paper PMC11732987, “Enantioselective OTUD7B fragment discovery through chemoproteomics screening and high-throughput optimisation” (Communications Chemistry, 2025)
Unmarked numbers belong to inactive results.

How the values were obtained:
Assay in all cases: log2 ratio of Biotin-Ahx-Ub-VS probe labelling (fragment/DMSO); higher = less target engagement (more negative = stronger competition), active = hit call of the paper (q ≤ 0.05, log2 ratio ≤ -1)
Conditions in all cases: compound concentration: 200 uM; treatment time: 3 h
[1] = biological target: T1, OTUD6B (UniProt Q8N6M0)
T1 sequence (whole entry): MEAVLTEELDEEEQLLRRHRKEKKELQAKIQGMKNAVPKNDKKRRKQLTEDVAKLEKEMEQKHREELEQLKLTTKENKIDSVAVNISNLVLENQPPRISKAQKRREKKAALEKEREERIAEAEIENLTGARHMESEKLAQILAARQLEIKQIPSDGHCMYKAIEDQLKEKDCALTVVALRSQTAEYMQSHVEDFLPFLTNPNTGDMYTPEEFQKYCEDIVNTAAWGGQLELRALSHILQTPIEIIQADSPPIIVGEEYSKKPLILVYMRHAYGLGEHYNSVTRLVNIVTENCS
Method in brief: (§1)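 Triplicate samples of HEK293T lysate, 495 µg each, received fragment at 200 µM or vehicle for 3 h, followed by Biotin-Ahx-Ub-VS (0.5 µM final) for 1 h. After NeutrAvidin enrichment of labelled DUBs and LysC/trypsin digestion, peptides were run by diaPASEF LC-MS/MS. The values are average log2 fragment/vehicle ratios from global-median-normalised Spectronaut label-free quantities, tested by unpaired t-test on proteins having ≥2 unique peptides.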

[2] = biological target: T2, OTUD7B (UniProt Q6GQQ9)
T2 sequence (whole entry): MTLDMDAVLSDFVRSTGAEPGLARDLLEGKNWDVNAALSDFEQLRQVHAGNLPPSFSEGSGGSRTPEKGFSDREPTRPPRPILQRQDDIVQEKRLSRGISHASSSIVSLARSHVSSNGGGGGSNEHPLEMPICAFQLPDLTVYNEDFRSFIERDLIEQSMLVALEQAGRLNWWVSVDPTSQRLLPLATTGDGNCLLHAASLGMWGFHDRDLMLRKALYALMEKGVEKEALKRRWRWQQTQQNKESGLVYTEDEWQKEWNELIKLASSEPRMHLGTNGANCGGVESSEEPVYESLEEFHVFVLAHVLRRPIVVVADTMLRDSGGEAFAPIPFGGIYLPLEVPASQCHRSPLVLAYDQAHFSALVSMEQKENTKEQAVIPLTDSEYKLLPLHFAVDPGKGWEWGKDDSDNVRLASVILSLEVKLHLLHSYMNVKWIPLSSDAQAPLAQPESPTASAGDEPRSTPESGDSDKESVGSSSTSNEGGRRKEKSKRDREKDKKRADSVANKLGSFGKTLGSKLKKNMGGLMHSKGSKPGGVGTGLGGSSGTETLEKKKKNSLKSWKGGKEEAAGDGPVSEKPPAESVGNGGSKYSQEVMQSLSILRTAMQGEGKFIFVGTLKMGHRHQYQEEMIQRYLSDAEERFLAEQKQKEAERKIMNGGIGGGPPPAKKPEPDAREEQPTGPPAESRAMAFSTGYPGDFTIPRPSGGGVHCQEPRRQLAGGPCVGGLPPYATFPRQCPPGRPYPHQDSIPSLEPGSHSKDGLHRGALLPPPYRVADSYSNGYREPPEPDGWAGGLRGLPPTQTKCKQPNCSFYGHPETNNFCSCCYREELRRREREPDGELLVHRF
Method in brief: as §1

[3] = biological target: PRPF8 (UniProt Q6P2Q9)
Method in brief: as §1

[4] = biological target: T3, PSMD7 (UniProt P51665)
T3 sequence (whole entry): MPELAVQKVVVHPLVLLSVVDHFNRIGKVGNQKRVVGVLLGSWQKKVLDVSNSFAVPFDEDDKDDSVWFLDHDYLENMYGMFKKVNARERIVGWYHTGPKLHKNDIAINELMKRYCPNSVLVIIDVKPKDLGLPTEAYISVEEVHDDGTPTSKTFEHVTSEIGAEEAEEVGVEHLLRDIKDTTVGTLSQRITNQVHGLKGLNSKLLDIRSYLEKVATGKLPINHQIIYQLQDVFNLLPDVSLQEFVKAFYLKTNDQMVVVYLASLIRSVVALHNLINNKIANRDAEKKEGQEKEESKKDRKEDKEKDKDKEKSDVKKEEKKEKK
Method in brief: as §1

[5] = biological target: UCHL1 (UniProt P09936)
Method in brief: as §1

[6] = biological target: T4, UCHL3 (UniProt P15374)
T4 sequence (whole entry): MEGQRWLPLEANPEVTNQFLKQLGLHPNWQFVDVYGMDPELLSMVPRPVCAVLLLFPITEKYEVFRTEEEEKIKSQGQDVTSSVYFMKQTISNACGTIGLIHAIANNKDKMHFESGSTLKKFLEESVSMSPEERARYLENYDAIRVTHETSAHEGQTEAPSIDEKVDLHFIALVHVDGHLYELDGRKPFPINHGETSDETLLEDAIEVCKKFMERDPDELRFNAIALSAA
Method in brief: as §1

[7] = biological target: T5, UCHL5 (UniProt Q9Y5K5)
T5 sequence (whole entry): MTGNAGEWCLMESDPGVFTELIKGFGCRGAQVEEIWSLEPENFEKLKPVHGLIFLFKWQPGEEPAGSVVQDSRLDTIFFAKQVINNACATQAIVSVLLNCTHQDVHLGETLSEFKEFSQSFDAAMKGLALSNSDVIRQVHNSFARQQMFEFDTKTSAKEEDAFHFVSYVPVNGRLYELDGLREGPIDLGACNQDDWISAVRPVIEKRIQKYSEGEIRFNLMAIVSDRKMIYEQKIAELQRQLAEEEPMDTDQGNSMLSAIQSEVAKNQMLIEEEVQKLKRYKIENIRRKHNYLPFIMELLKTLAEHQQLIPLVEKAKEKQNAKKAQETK
Method in brief: as §1

[8] = biological target: USP10 (UniProt Q14694)
Method in brief: as §1

[9] = biological target: T6, USP15 (UniProt Q9Y4E8)
T6 sequence (whole entry): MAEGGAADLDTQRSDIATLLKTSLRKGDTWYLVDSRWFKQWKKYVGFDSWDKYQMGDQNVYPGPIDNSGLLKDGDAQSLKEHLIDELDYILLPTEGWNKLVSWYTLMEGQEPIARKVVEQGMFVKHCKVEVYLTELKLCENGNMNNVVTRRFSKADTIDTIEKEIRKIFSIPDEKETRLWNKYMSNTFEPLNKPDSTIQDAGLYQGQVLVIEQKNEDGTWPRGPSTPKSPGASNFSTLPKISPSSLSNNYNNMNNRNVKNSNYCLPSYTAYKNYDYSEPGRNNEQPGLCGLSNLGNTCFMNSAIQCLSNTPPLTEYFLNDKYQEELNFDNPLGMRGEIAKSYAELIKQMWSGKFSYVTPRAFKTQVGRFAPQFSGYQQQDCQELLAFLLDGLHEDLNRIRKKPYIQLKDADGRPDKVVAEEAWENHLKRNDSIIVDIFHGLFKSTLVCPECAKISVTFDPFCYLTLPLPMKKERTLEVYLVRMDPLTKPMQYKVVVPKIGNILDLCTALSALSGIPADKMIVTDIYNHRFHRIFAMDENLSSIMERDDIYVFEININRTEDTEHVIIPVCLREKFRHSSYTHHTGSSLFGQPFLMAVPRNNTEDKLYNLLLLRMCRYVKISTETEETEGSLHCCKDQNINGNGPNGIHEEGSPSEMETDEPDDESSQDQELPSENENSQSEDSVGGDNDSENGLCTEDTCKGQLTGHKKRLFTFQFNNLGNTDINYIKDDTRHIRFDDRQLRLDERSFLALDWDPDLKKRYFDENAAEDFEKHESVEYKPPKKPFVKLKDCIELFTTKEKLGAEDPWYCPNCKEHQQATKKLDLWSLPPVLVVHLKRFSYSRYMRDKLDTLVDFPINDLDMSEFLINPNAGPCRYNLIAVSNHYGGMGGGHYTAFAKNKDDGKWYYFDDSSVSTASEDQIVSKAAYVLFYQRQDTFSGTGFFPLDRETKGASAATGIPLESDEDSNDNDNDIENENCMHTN
Method in brief: as §1

[10] = biological target: USP16 (UniProt Q9Y5T5)
Method in brief: as §1

USP10, sequence (Q14694 whole entry): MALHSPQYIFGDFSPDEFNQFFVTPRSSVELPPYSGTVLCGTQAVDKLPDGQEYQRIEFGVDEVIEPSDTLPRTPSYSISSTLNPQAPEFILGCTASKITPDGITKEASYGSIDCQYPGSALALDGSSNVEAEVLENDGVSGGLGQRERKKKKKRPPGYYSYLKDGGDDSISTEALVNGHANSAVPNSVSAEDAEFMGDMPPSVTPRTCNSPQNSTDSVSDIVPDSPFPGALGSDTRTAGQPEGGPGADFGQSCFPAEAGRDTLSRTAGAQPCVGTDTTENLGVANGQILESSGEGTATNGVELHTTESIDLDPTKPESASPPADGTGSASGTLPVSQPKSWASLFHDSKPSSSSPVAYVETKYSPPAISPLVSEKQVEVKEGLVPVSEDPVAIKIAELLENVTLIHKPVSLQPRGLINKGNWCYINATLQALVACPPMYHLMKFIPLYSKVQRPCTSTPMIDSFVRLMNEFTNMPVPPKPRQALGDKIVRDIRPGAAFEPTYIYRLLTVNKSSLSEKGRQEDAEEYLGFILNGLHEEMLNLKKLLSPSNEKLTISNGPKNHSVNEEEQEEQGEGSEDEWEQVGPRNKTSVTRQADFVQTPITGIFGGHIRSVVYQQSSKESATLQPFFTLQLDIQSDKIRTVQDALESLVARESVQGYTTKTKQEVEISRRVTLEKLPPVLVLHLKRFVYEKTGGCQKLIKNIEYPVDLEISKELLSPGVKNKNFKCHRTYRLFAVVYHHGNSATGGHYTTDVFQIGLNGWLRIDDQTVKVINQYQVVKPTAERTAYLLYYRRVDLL
USP16, sequence (Q9Y5T5 whole entry, looked up): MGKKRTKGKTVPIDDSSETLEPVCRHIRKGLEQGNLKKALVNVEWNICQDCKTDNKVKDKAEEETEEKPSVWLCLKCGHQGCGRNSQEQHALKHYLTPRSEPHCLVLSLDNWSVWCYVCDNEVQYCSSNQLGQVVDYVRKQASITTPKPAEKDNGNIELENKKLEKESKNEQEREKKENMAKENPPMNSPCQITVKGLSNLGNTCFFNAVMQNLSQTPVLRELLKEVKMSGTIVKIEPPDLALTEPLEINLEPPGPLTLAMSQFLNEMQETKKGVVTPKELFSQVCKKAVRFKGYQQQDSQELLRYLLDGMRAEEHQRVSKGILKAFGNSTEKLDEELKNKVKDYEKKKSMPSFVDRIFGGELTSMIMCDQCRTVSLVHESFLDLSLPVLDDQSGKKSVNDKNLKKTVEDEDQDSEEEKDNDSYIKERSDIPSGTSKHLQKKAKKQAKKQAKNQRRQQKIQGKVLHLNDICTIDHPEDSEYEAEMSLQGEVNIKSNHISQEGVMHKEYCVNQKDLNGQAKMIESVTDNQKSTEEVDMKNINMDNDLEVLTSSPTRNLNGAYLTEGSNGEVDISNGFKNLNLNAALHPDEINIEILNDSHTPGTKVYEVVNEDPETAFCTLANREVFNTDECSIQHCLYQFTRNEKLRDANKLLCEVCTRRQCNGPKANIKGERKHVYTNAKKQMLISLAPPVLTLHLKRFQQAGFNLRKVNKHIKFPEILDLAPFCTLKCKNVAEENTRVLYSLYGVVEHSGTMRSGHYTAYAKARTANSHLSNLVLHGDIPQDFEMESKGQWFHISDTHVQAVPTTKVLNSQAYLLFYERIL
UCHL1, sequence (P09936 whole entry, looked up): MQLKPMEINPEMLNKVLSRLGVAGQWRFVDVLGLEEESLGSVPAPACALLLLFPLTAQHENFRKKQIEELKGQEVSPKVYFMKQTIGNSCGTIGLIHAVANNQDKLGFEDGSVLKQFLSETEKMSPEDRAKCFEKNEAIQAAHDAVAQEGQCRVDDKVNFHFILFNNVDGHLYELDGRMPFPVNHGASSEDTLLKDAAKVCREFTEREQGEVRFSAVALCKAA

| Structure (SMILES) | log2 ratio of Biotin-Ahx-Ub-VS probe labelling [1] | log2 ratio of Biotin-Ahx-Ub-VS probe labelling [2] | log2 ratio of Biotin-Ahx-Ub-VS probe labelling [3] | log2 ratio of Biotin-Ahx-Ub-VS probe labelling [4] | log2 ratio of Biotin-Ahx-Ub-VS probe labelling [5] | log2 ratio of Biotin-Ahx-Ub-VS probe labelling [6] | log2 ratio of Biotin-Ahx-Ub-VS probe labelling [7] | log2 ratio of Biotin-Ahx-Ub-VS probe labelling [8] | log2 ratio of Biotin-Ahx-Ub-VS probe labelling [9] | log2 ratio of Biotin-Ahx-Ub-VS probe labelling [10] |
| --- | --- | --- | --- | --- | --- | --- | --- | --- | --- | --- |
| CC(NC(=O)CCl)c1cccc2ccccc12 (stereo not given) | -0.00256 | -1.46 (active) | -0.109 | 0.0463 | -1.35 (active) | -1.96 (active) | -0.585 | -0.00367 | -0.21 | 0.303 |
| Cc1ncc2c(n1)CCN(C(=O)CCl)C2 | -0.152 | -0.47 | 0.0188 | 0.0625 | -0.771 | 0.268 | 0.0568 | -0.242 | -0.636 | -0.136 |
| O=C(CCl)NCC(=O)N1CCCC1 | -0.139 | -0.187 | -0.0276 | -0.18 | -1.42 (active) | 0.0513 | -0.323 | -0.0856 | -0.0663 | 0.0192 |
| O=C(CCl)N1CCN2C(=O)CCC2C1 (stereo not given) | -0.158 | -0.49 | -0.164 | -0.288 | -1.64 (active) | 0.118 | -0.0709 | -0.195 | -0.15 | 0.00152 |
| O=C(CCl)Nc1cccc(NC(=O)c2ccccc2)c1 | 0.292 | -0.595 | 0.0439 | 0.102 | -1.07 (active) | -0.427 | 0.221 | -0.0488 | -0.0163 | 0.163 |
| COc1ccc(-c2csc(NC(=O)CCl)n2)cc1 | -0.417 | -0.639 | 0.0611 | -0.221 | -1.27 (active) | -0.274 | -3.29 (active) | -0.17 | -0.394 | -0.287 |
| Cc1ccccc1OCC(=O)N1CCN(C(=O)CCl)CC1 | -0.157 | -0.203 | 0.281 | 0.113 | -1.52 (active) | 0.461 | -0.137 | -0.173 | -0.416 | -0.973 |
| O=C(CCl)N1CCOCCC1c1ccccc1 (stereo not given) | -0.163 | -0.354 | -0.148 | 0.00247 | -1.93 (active) | 0.325 | -0.0371 | -0.182 | 0.0371 | -0.424 |
| CC1Cc2ccccc2N1C(=O)CCl (stereo not given) | -0.391 | -0.238 | -0.117 | -0.328 | -1.4 (active) | 0.164 | -0.572 | -0.242 | -0.382 | 0.0877 |
| CC(C)n1nccc1NC(=O)CCl | -0.189 | -2.07 (active) | -0.0737 | -0.278 | -1.45 (active) | 0.181 | -0.327 | 0.0851 | -0.314 | -0.153 |
| O=C(CCl)N1CCN(c2nc3ccccc3o2)CC1 | -0.147 | -0.25 | 0.299 | -0.247 | -1.49 (active) | -0.125 | -0.319 | -0.131 | -0.407 | -0.379 |
| O=C(CCl)N1CCc2[nH]c3ccccc3c2C1 | -0.206 | -1.05 (active) | -0.175 | -0.319 | -1.24 (active) | -0.675 | -0.893 | -0.119 | -1.46 (active) | 0.191 |
| CC1CCc2onc(CNC(=O)CCl)c2C1 (stereo not given) | -0.0903 | -0.588 | -0.225 | -0.0595 | -1.33 (active) | 0.123 | -0.175 | -0.0579 | -0.0914 | 0.406 |
| CNC(=O)C1(NC(=O)CCl)CCCCC1 | -0.206 | -0.687 | -0.213 | -0.128 | -1.81 (active) | 0.248 | -0.358 | -0.0869 | 0.0503 | 0.154 |
